Measured values published in PubChem BioAssay AID743446 (Broad Institute, 2014).
Results with a measured potency or affinity are listed apart. Calls of active or inactive are those of the source. How the calls were made is not given here.

assay: viability loss in HEK293 cells – cell-based, plate reader, cherry-picked samples, cytotoxicity control, dose response (AID 743446); conditions: active compounds read low; at 26 µM unless noted

Structure (SMILES) | max activity
COC(=O)c1ccc(Nc2cc(C)nc3ccc(C)cc23)cc1 | -31.7% [at 12 µM] (inactive)
CC(C)(C)n1ncc2c(=O)n(CC(=O)OCc3ccccc3)cnc21 | -10.3% [at 0.38 µM] (inactive)
Cc1ccc(-n2cc(CN(C)Cc3nccn3C)c(-c3cccc(C)c3)n2)cc1 | 22.6% [at 1.6 µM] (inactive)
C[C@H](CO)N1C[C@H](C)[C@H](CN(C)C(=O)Nc2ccccc2)OCCCC[C@H](C)Oc2ccc(NC(=O)Nc3ccc4c(c3)OCO4)cc2C1=O | 50.9% [at 0.195 µM] (inactive)
CNCc1ccccc1Sc1ccc(O)c(O)c1 | -16.4% (inactive)
CN(C)c1cccc(C(=O)Nc2nc3ccccc3[nH]2)c1 | 39.2% [at 12 µM] (inactive)
COc1ccccc1N/C=C/c1onc(C)c1[N+](=O)[O-] | -8.08% [at 0.8 µM] (inactive)
O=C(Nc1ccc2c(c1)OCCO2)c1ccc(Cl)cc1Cl | -20.3% [at 3 µM] (inactive)
Cc1noc(C)c1S(=O)(=O)Nc1ccc2c(c1)C(=O)N([C@H](C)CO)C[C@H](C)[C@H](CN(C)C(=O)Nc1ccc(F)cc1)OCCCC[C@@H](C)O2 | 16.1% [at 0.1 µM] (inactive)
OC[C@H]1[C@@H](c2ccc(-c3ccc(F)cc3)cc2)[C@@H]2CN(Cc3ccccn3)CCCCN12 | -12.3% (inactive)
COc1ccc(NC(=O)N(C)C[C@@H]2OCCCC[C@H](C)Oc3ccc(NC(=O)NC4CCCCC4)cc3C(=O)N([C@H](C)CO)C[C@@H]2C)cc1 | 7.92% [at 0.195 µM] (inactive)
Cc1ccc(-c2cnn3c(N4CCOCC4)cc(C)nc23)cc1 | 35.7% [at 0.38 µM] (inactive)
Cc1ccnc(N2C(=O)c3ccccc3C2Nc2ccc3c(c2)OCCO3)c1 (stereo unspecified) | 25.2% [at 0.05 µM] (inactive)
COc1ccc(-c2noc(CCC(=O)N3CCN(c4ccc(Cl)cc4)CC3)n2)cc1 | 26.2% [at 12 µM] (inactive)
C[C@@H]1CN([C@@H](C)CO)S(=O)(=O)c2ccc(C3=CCCC3)cc2O[C@H]1CN(C)C(=O)c1ccccc1 | 11.7% [at 0.1 µM] (inactive)
O=C(CCc1nnc(CCCCc2ccccc2)o1)N1CCCC(O)C1 (stereo unspecified) | -17.7% [at 0.1 µM] (inactive)

Structure (SMILES) | max activity
Cc1ccc(C(=O)CN2C(=O)c3ccccc3S2(=O)=O)cc1 | 11.6% [at 3 µM] (inactive)
COc1ccc(-n2sc3ccc(F)cc3c2=O)cc1 | -22.4% [at 0.05 µM] (inactive)
COc1ccc(-c2cc(C(=O)Nc3cccc(O)c3)no2)cc1 | 75.5% [at 0.195 µM] (inactive)
Cc1ccccc1C(=O)Nc1ccc2c(c1)OCCO2 | -9.3% [at 0.05 µM] (inactive)
C[C@H](CO)N1C[C@H](C)[C@H](CN(C)C(=O)Nc2ccccc2)OCCCC[C@H](C)Oc2ccc(NC(=O)CCC(F)(F)F)cc2C1=O | -24.3% [at 0.195 µM] (inactive)
COCCCNc1ccn2nc(-c3ccccc3)cc2n1 | 42.6% [at 12 µM] (inactive)
COc1ccc(S(=O)(=O)Nc2ccc3c(c2)C(=O)N([C@H](C)CO)C[C@H](C)[C@H](CN(C)S(=O)(=O)c2ccc(F)cc2)OCCCC[C@@H](C)O3)cc1 | -23.7% [at 12 µM] (inactive)
O=C(Nc1ccc(N2CCOCC2)cc1)c1cnccn1 | -6.24% [at 3 µM] (inactive)
O=C(Nc1ccc(Cl)cc1)Nc1ccccc1C(=O)O | 16.5% [at 0.1 µM] (inactive)
Cc1ccc(C)c(S(=O)(=O)N(C(=O)c2ccncc2)c2ccc(OC(=O)c3ccncc3)cc2)c1 | 13.7% (inactive)
CCOc1ccc(-c2cnc3ccccc3n2)cc1 | 16.5% [at 0.38 µM] (inactive)
CN(C)c1ccc(C(=O)Nc2nc3c(s2)CCCC3)cc1 | -30% (inactive)
C[C@H](CO)N1C[C@H](C)[C@H](CN(C)C(=O)Nc2ccc(F)cc2)OCCCC[C@H](C)Oc2ccc(NC(=O)Nc3ccc(F)cc3)cc2C1=O | 17% [at 1.5 µM] (inactive)
C[C@H]1CCCCO[C@@H](CN(C)C(=O)Nc2ccccc2)[C@@H](C)CN([C@@H](C)CO)C(=O)c2cc(NC(=O)NC3CCCCC3)ccc2O1 | 12.4% [at 0.05 µM] (inactive)
CCCCN(Cc1ccccc1)S(=O)(=O)c1cc2c(cc1Br)CC(C)N2C(C)=O (stereo unspecified) | 18.2% [at 0.38 µM] (inactive)
